# Reference: PubChem BioAssay AID1304 (The Scripps Research Institute Molecular Screening Center, 2008)
# Screen size: about 220,000 compounds; about 800 (0.36%) were called active. Many of the other results were omitted from the sample, so actives are more common in it than they were. Values without a mark were called inactive. Rule as the data show it: active = activation above about 33% (passing the limit was not always enough); inactive = the rest.
# Target: Neuropeptide Y receptor type 1 (Homo sapiens) (UniProt P25929)
# Test: NPY-Y1 receptor potentiators or agonists, primary screen, cell-based (AID 1304);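 also: cells stimulated with NPY at EC10 then isoproterenol at EC100; 0% = low agonist plus stimulus and 100% = saturating agonist plus stimulus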
# Conditions: NPY-Y1 expressing cells, potentiator/agonist activation; at 3.6 µM; stronger effect = higher value
# Sequence of Neuropeptide Y receptor type 1 (Homo sapiens) (P25929 whole entry, looked up): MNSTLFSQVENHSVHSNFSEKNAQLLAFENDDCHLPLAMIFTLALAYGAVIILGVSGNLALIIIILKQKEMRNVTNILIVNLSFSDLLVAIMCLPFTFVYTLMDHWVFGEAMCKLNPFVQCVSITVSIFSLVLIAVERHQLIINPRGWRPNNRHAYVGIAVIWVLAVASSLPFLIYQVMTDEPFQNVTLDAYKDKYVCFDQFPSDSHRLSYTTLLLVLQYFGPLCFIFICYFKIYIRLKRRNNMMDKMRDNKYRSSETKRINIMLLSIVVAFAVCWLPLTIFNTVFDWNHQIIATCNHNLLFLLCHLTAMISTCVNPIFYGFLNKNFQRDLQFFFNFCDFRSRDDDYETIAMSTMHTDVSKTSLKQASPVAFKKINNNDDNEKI
row,Structure (SMILES),activation
1,Fc1ccc(C2N3CCCN23)cc1 (stereo not given),-11.3%
2,CSc1nc2ccc(C)cc2c(=O)n1-c1cccnc1,1.29%
3,CC(=O)Cc1ccc(OC(C)C)cc1,8.4%
4,CCOc1cccc(=NC2CCCCC2)c2c(C)[nH]c(C)c12,11.4%
5,Cn1c(O)c(C(=Nc2ccc(F)cc2)c2ccccc2)c(=O)n(C)c1=O,-6.6%
6,CNC(=O)Nc1ccc(C(O)(C(=O)OC)C(F)(F)F)cc1 (stereo not given),-6.66%
7,C/C=C/CC1(CC)C(=O)NC(=S)NC1=O,11.2%
8,Cc1cccc(NC(=O)OC2CN3CCC2CC3)c1 (stereo not given),11.8%
9,CC1(C)Cc2c(C#N)c(N3CCNCC3)nc(-c3ccco3)c2CS1,59.2% (active)
10,Cc1nn(Cc2ccccc2Cl)c(Cl)c1C(=O)OC(C(=O)NC(N)=O)C(C)C (stereo not given),49.5% (active)
11,CCN1CC2C3CCC(C)(O3)C2C1 (stereo not given),11.9%
12,O=c1[nH]c(=O)n(Cc2ccccc2)c(O)c1/C=N/Nc1c(F)c(F)c(F)c(F)c1F,-7.15%
13,CCOP(=O)(OCC)C(NC(=O)c1ccc(OC)cc1)C(Cl)(Cl)Cl (stereo not given),4.01%
14,CSC1=NP(=S)(SC)N(C)c2nc3n(c21)CCC3 (stereo not given),42.8% (active)
15,CCC1(C)CC(CCNCc2ccc(N(C)C)cc2)(c2ccc(F)cc2)CCO1 (stereo not given),16.3%
